# From ChEMBL document CHEMBL3988442, “University of Dundee, Small-Polar-MMV Screening Library” (2021)
# In all, about 48,000 compounds went through this assay and about 13,000 (27%) showed an effect of 50% or more. This is one part of the list.
# System: Wolbachia pipientis
# Assay: Anti-Wolbachia Cell-Based Screen
# Format: functional
# Set-up: scale not given: in the data most compounds retested in dose-response had high values
# Conditions: 5 µM
row,Compound,Percent Effect
1,COc1ncccc1CNC(=O)c1c[nH]c(=O)c(Br)c1,-2.261%
2,CCc1ccc(S(=O)(=O)Nc2c(C)cccc2C(=O)O)s1,-3.804%
3,COc1ccccc1CC(C)(C)NC(=O)CNS(C)(=O)=O,-9.621%
4,O=C(CN1CCOC1=O)N1CCc2nnc(-c3ccccc3)n2CC1,3.396%
5,CN(CC(=O)Nc1cc(C(F)(F)F)c[nH]c1=O)Cc1ccccc1,-11.84%
6,COCC(=O)N1CCN(C(C)=O)C[C@@H]1C(=O)OC,18.89%
7,CN(C)Cc1nn(C)c2c1CN(C(=O)c1cccc(C#N)c1)C2,110.3%
8,CN(C)C(CNCc1nc(-c2ccsc2)no1)c1ccco1 (stereo not given),15.02%
9,Cc1nc(-c2cccc(C(=O)N(C)CC(C)O)c2)cs1 (stereo not given),-6.133%
10,Cn1cc(CCCNC(=O)NCC(O)c2ccsc2)cn1 (stereo not given),-8.721%
11,Cc1ccc(CN2CCc3onc(C(=O)Nc4cccnc4)c3C2)o1.O=C(O)C(F)(F)F.O=C(O)C(F)(F)F,119.7%
12,Cn1nnc(NCc2ccccc2OCc2ccc(Cl)cc2)n1,119%
13,CC(C)CNC(=O)N1CC[C@@H]2CN(Cc3cccnc3)S(=O)(=O)[C@@H]2CC1.O=C(O)C(F)(F)F,96.93%
14,CCOC(=O)c1coc(N2CCN(Cc3ccc(C)cc3)C(=O)C2)n1,-18.23%
15,O=C(c1cocn1)N1CCC2(CC1)CC(OCC1CC1)CO2 (stereo not given),7.124%
16,N#Cc1ccc(CNc2ncc(C#N)cc2Cl)cc1,12.93%
17,CN1C[C@H](O)C[C@H]1c1nc(-c2ccc(OC(F)(F)F)cc2)no1,-6.164%
18,Cc1[nH]c2c(C)ccc(C)c2c1CC(=O)NCCNc1cccnc1,0.5336%
19,CCOCc1ccc(NCc2cnc(N3CCN(C)CC3)nc2)cc1,18.94%
20,CC(=O)N1CCC2(CC1)c1ncc(-c3ccccc3)n1CCN2C,98.56%
21,Cc1ccc2nc(CNCCCN3CCCC3)cc(O)c2c1,-3.941%
22,CN(CCN1CCCCC1=O)Cc1cc2cc3c(cc2[nH]c1=O)OCO3,9.765%
23,Cn1c(SCC2OCCc3ccccc32)n[nH]c1=O (stereo not given),-11.92%
24,CN1CCN(Cc2c(Cl)ccc(O)c2Cl)CC1C(=O)O (stereo not given),96.73%
25,CC(C)=CCn1ncc(N2CCCCC2)cc1=O,8.054%

row,Compound,Percent Effect
1,CCC(C)(CC(=O)OC)NCc1cc(C)on1 (stereo not given),-8.886%
2,O=C(O)C(F)(F)F.O=C(O)C(F)(F)F.O=C(O)C(F)(F)F.c1cnn(C[C@@H]2C[C@@H]3CN(CC4CC4)CC[C@@H]3N2c2nccs2)c1,119.3%
3,COc1ccc(C2CCCN2C(=O)c2ccc(=O)n(C)c2)cc1OC (stereo not given),-4.846%
4,CCC(=O)N1CCC(c2cncc(Oc3cccnc3)n2)CC1,118.9%
5,O=C(CC1OCCc2ccccc21)NCC1(O)CCCCC1 (stereo not given),-10.96%
6,CC(=O)N(Cc1noc(C)n1)C1CCN(Cc2c(C)noc2C)C1 (stereo not given),106.6%
7,O=C(c1ccccn1)N1CCC(Oc2ncccc2Cl)CC1,6.011%
8,O=C(CCN1CCCCO1)NCCSc1cnn[nH]1,-10.06%
9,Cc1cc(Br)ccc1C(=O)N(C)CCNS(C)(=O)=O,-13.91%
10,CN(CCN1CCOCC1)S(=O)(=O)CC1CCCC1,-5.333%
11,O=c1[nH]c2c(-c3ccccn3)nsc2c(=O)n1C1CCCCC1,110.2%
12,Cc1ccc(C(=O)NCC(O)c2cnn(C)c2)c(Br)c1 (stereo not given),99.45%
13,CNc1snc(C)c1C(=O)N1CCCC(n2nc(C)cc2C)C1 (stereo not given),-4.797%
14,CCc1nc(CN2CCN(C(=O)CCc3ccccc3)CC2)cs1,19.11%
15,CC(C)c1ccc(CN2CCC3(CCCN(c4nncs4)C3)C2)cc1.O=C(O)C(F)(F)F (stereo not given),37.55%
16,CC(C)c1noc(CCC(=O)Nc2cc(C(F)(F)F)c[nH]c2=O)n1,-36.07%
17,O[C@H]1[C@H](NCCc2cnccn2)c2ccccc2C12CCNCC2,1.46%
18,N#Cc1cnc(NC2CCN(C(=O)C3CC3)CC2)c(Cl)c1,-2.67%
19,CC(C)(C)c1cnc(CN2CCC(NC(=O)CC3CCCC3)CC2)o1,1.419%
20,CCOC[C@@H]1CC[C@H]2[C@H](CCN2C(=O)c2ccncc2F)O1,103.3%
21,O=C(O)C(F)(F)F.O=C(O)C(F)(F)F.c1cnn(Cc2cnc3n2CCN(CC2CCCCC2)C3)c1,-2.959%
22,CC(c1cccnc1)N1CCN(C(=O)NCc2cnn(C)c2)CC1 (stereo not given),-9.128%
23,Cc1cc(C)c(CNC(=O)N2CCCC2c2cccn2C)c(=O)[nH]1 (stereo not given),1.985%
24,c1cnc(Nc2cncc(C3CCCN(c4ncccn4)C3)n2)nc1 (stereo not given),144.2%
25,N#CCCCS(=O)(=O)NC(=O)c1ccccc1F,-12.54%
